# Assay results as given in PubChem BioAssay (NCI).
# Compounds without any hit were thinned out: in the full panel of roughly 79,000, 15% have a hit. Calls of active or inactive are those of the source. No stated cut-off is given here; in the data, active means growth inhibition above about 70%; inactive means the rest.
# Experiment: NCI Yeast Anticancer Drug Screen. Data for the mec2-1 strain (AID 157)
# Details: S. cerevisiae mec2-1 strain, at 5.0 µM (retest, dose inferred, filed as 0.5), active compounds read high
# How it was run: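 Strain: mec2-1 (DNA repair/cell cycle alteration). Compound exposure, then growth measured; inhibition expressed relative to vehicle.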
row,SMILES,growth inhibition
1,N#Cc1c(SCc2ccc(Cl)cc2)nsc1Nc1ccc(Cl)cc1,91% (active)
2,CC(CO)(Nc1ccc([N+](=O)[O-])cc1[N+](=O)[O-])C(=O)O (stereo not given),14% (inactive)
3,O=[N+]([O-])/C(C(Cl)=C(Cl)Cl)=C(/Nc1ccccc1)Sc1ccccc1,41% (inactive)
4,CC(SCc1ccccc1)C(=O)O (stereo not given),3% (inactive)
5,O=C1C2(Cl)C(Cl)=C(Cl)C1(Cl)C1(Cl)C(Cl)=C(Cl)C(=O)C21Cl (stereo not given),45% (inactive)
6,O=C(CNC(=O)c1ccccc1)Oc1c(Cl)c(Cl)c(Cl)c(Cl)c1Cl,42% (inactive)
7,CN(C)c1nc(NNS(=O)(=O)c2ccc(N)cc2)nc(N(C)C)n1,2% (inactive)
8,CC1(C(Cl)(Cl)Cl)C=CC(O)(C#CC2(O)C=CC(C)(C(Cl)(Cl)Cl)C=C2)C=C1 (stereo not given),91% (active)
9,COCCN1C(=O)C2c3[nH]c4ccccc4c3C3CCC(C(C)(C)C)CC3C2C1=O (stereo not given),-1% (inactive)
10,Cc1nc(N)sc1N=Nc1cccc(Cl)c1Cl,-8% (inactive)
11,ClC1=C(Cl)C2c3ccccc3C1c1ccccc12,6% (inactive)
12,C=C/C=C/CC=C,-48% (inactive)
13,C/C(=N\NC(=S)NCc1ccccc1)c1nccnc1C,19% (inactive)
14,COC(=O)c1cc(OC)c(OC)c(OC)c1,1% (inactive)
15,Nc1nc2c(ccc3ccccc32)s1,-17% (inactive)
16,N=C(N)c1ccc(N=Nc2cc(/C=C/c3ccccc3)ccc2O)cc1,2% (inactive)
17,O=C1NC(=O)N(c2ccc([N+](=O)[O-])cc2)C1=O,8% (inactive)
18,O=C(Nc1cc(Cl)cc(Cl)c1)OCCCl,32% (inactive)
19,Cc1[nH]nc(-c2ccon2)c1N=O,-28% (inactive)
20,O=C(O)CCC(=O)c1ccc(C2CCCC2)c2ccccc12,-3% (inactive)

row,SMILES,growth inhibition
1,CC12CC(Br)(Br)C(=O)C3C1CCCC32,48% (inactive)
2,O=[N+]([O-])c1ccc(NSc2ccccc2)cc1,2% (inactive)
3,CCC1CCC(CC)C1=O (stereo not given),-2% (inactive)
4,Cc1cc(C(C)(CC(C)C)c2ccc(O)c(C)c2)ccc1O,98% (active)
5,N#CC1C(=O)SC2c3ccccc3C(=O)c3ccccc3C12 (stereo not given),-28% (inactive)
6,COc1ccc(C2C3=C(CCCC3=O)Oc3cc4c(cc32)OCO4)cc1 (stereo not given),5% (inactive)
7,CCC(c1cccc(O)c1)C(CC)c1cccc(O)c1 (stereo not given),19% (inactive)
8,CCCCCCCCCCCC1C(C#N)C(=O)NC(=O)C1C#N (stereo not given),90% (active)
9,O=C(NNC(=O)c1cccc(C(=O)NNC(=O)c2ccc(Cl)c(Cl)c2)n1)c1ccc(Cl)c(Cl)c1,37% (inactive)
10,CCOC(=O)CCC(NC(=O)c1ccc(NC(OC)c2nc3cc(C(F)(F)F)ccc3nc2-c2ccccc2)cc1)C(=O)OCC (stereo not given),78% (active)
11,CCOC(=O)c1c(C)[nH]c(CO)c1C,6% (inactive)
12,S=C(NC(=S)Nc1ccc(Cl)cc1)Nc1ccc(Cl)cc1,1% (inactive)
13,O=S(=O)(c1ccc(OCC(O)COc2ccc(S(=O)(=O)c3ccc(OCC4CO4)cc3)cc2)cc1)c1ccc(OCC2CO2)cc1 (stereo not given),4% (inactive)
14,C=C(C)C(=O)OC1CC2=CC(CC3(C)OC3C3OC(=O)C(=C)C13)OC2=O (stereo not given),3% (inactive)
15,c1ccc2c(c1)C[n+]1ccc3ccccc3c1-c1c3ccccc3cc[n+]1C2,6% (inactive)
16,CCN(CC)CCOC(=O)Cc1cccc2c(=O)cc(-c3cccs3)oc12,9% (inactive)
17,C=C1C(=O)OC2C/C(C)=C/CC/C(C)=C/CCC3(COC(C)=O)OC3CC12 (stereo not given),14% (inactive)
18,CN1C=CC(C(O)(c2ccccc2)c2ccccc2)CC1 (stereo not given),-6% (inactive)
19,OCc1cccc2c1Oc1ccccc1S2,4% (inactive)
20,COC(=O)c1[nH]c(=O)c(C#N)c(C(=O)OC)c1C(=O)c1ccc(Cl)c(Cl)c1,-18% (inactive)

# Same assay, conditions: S. cerevisiae mec2-1 strain, at 50.0 µM (retest, dose inferred, filed as 5.0), active compounds read high
row,SMILES,growth inhibition
1,N#Cc1c(SCc2ccc(Cl)cc2)nsc1Nc1ccc(Cl)cc1,95% (active)
2,CC(CO)(Nc1ccc([N+](=O)[O-])cc1[N+](=O)[O-])C(=O)O (stereo not given),99% (active)
3,O=[N+]([O-])/C(C(Cl)=C(Cl)Cl)=C(/Nc1ccccc1)Sc1ccccc1,99% (active)
4,CC(SCc1ccccc1)C(=O)O (stereo not given),7% (inactive)
5,O=C1C2(Cl)C(Cl)=C(Cl)C1(Cl)C1(Cl)C(Cl)=C(Cl)C(=O)C21Cl (stereo not given),92% (active)
6,O=C(CNC(=O)c1ccccc1)Oc1c(Cl)c(Cl)c(Cl)c(Cl)c1Cl,82% (active)
7,CN(C)c1nc(NNS(=O)(=O)c2ccc(N)cc2)nc(N(C)C)n1,-1% (inactive)
8,CC1(C(Cl)(Cl)Cl)C=CC(O)(C#CC2(O)C=CC(C)(C(Cl)(Cl)Cl)C=C2)C=C1 (stereo not given),98% (active)
9,COCCN1C(=O)C2c3[nH]c4ccccc4c3C3CCC(C(C)(C)C)CC3C2C1=O (stereo not given),98% (active)
10,Cc1nc(N)sc1N=Nc1cccc(Cl)c1Cl,56% (inactive)
11,ClC1=C(Cl)C2c3ccccc3C1c1ccccc12,97% (active)
12,C=C/C=C/CC=C,-41% (inactive)
13,C/C(=N\NC(=S)NCc1ccccc1)c1nccnc1C,99% (active)
14,COC(=O)c1cc(OC)c(OC)c(OC)c1,18% (inactive)
15,Nc1nc2c(ccc3ccccc32)s1,37% (inactive)
16,N=C(N)c1ccc(N=Nc2cc(/C=C/c3ccccc3)ccc2O)cc1,99% (active)
17,O=C1NC(=O)N(c2ccc([N+](=O)[O-])cc2)C1=O,2% (inactive)
18,O=C(Nc1cc(Cl)cc(Cl)c1)OCCCl,77% (active)
19,Cc1[nH]nc(-c2ccon2)c1N=O,66% (inactive)
20,O=C(O)CCC(=O)c1ccc(C2CCCC2)c2ccccc12,24% (inactive)

row,SMILES,growth inhibition
1,CC12CC(Br)(Br)C(=O)C3C1CCCC32,60% (inactive)
2,O=[N+]([O-])c1ccc(NSc2ccccc2)cc1,99% (active)
3,CCC1CCC(CC)C1=O (stereo not given),-1% (inactive)
4,Cc1cc(C(C)(CC(C)C)c2ccc(O)c(C)c2)ccc1O,99% (active)
5,N#CC1C(=O)SC2c3ccccc3C(=O)c3ccccc3C12 (stereo not given),-4% (inactive)
6,COc1ccc(C2C3=C(CCCC3=O)Oc3cc4c(cc32)OCO4)cc1 (stereo not given),76% (active)
7,CCC(c1cccc(O)c1)C(CC)c1cccc(O)c1 (stereo not given),67% (inactive)
8,CCCCCCCCCCCC1C(C#N)C(=O)NC(=O)C1C#N (stereo not given),92% (active)
9,O=C(NNC(=O)c1cccc(C(=O)NNC(=O)c2ccc(Cl)c(Cl)c2)n1)c1ccc(Cl)c(Cl)c1,66% (inactive)
10,CCOC(=O)CCC(NC(=O)c1ccc(NC(OC)c2nc3cc(C(F)(F)F)ccc3nc2-c2ccccc2)cc1)C(=O)OCC (stereo not given),78% (active)
11,CCOC(=O)c1c(C)[nH]c(CO)c1C,20% (inactive)
12,S=C(NC(=S)Nc1ccc(Cl)cc1)Nc1ccc(Cl)cc1,2% (inactive)
13,O=S(=O)(c1ccc(OCC(O)COc2ccc(S(=O)(=O)c3ccc(OCC4CO4)cc3)cc2)cc1)c1ccc(OCC2CO2)cc1 (stereo not given),11% (inactive)
14,C=C(C)C(=O)OC1CC2=CC(CC3(C)OC3C3OC(=O)C(=C)C13)OC2=O (stereo not given),37% (inactive)
15,c1ccc2c(c1)C[n+]1ccc3ccccc3c1-c1c3ccccc3cc[n+]1C2,20% (inactive)
16,CCN(CC)CCOC(=O)Cc1cccc2c(=O)cc(-c3cccs3)oc12,16% (inactive)
17,C=C1C(=O)OC2C/C(C)=C/CC/C(C)=C/CCC3(COC(C)=O)OC3CC12 (stereo not given),98% (active)
18,CN1C=CC(C(O)(c2ccccc2)c2ccccc2)CC1 (stereo not given),8% (inactive)
19,OCc1cccc2c1Oc1ccccc1S2,63% (inactive)
20,COC(=O)c1[nH]c(=O)c(C#N)c(C(=O)OC)c1C(=O)c1ccc(Cl)c(Cl)c1,55% (inactive)
